# Among all 360,000 compounds or so, about 8,200 (2.3%) were called active. The sample holds actives, similar compounds and a random draw of the others, so the mix is not that of the screen. A number with no mark means an inactive call. Cut-off read from the data, not from the text of the source: active = inhibition above about 27%; inactive = the rest.
# Biological target: Fructose-bisphosphate aldolase (Mycobacterium tuberculosis (strain ATCC 25618 / H37Rv)) (UniProt P9WQA3)
# Assay: M. tuberculosis aldolase activity blockers – biochemical, fluorescence, strain H37Rv, primary screen (AID 588726);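 note: 0% = vehicle and 100% = reference inhibitor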
# Settings: purified M. tuberculosis FBA, fluorescence read-out, at 1 µM, stronger effect = higher value
# Chain of Fructose-bisphosphate aldolase (Mycobacterium tuberculosis (strain ATCC 25618 / H37Rv)) (P9WQA3 whole entry, looked up): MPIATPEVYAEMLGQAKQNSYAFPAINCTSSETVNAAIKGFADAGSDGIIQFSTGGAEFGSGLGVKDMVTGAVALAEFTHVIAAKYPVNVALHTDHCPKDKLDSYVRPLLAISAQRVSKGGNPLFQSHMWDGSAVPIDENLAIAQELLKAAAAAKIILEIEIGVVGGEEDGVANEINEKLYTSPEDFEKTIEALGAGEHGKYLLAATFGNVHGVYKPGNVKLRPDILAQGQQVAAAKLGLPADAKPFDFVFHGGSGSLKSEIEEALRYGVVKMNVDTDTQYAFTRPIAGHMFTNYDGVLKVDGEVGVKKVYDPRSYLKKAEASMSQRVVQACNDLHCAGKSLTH
row,SMILES,inhibition
1,CCCc1cc(=O)[nH]c(SCc2cc(=O)oc3c(C)c(C)ccc23)n1,-1.06%
2,COc1cccc2oc(CCc3ccccc3)cc(=O)c12,33.4% (active)
3,CCOC(=O)C(CC)/C(C)=N\NC(=O)c1cccc(C)c1 (stereo unspecified),2.1%
4,COc1ccc2c(c1)NP(=S)(c1ccccc1)N2 (stereo unspecified),18.1%
5,COc1ccc(C(=O)NN2C(=O)C3C(c4ccccc4)C=CC(c4ccccc4)C3C2=O)cc1 (stereo unspecified),1.1%
6,Cc1cccc(-c2cnc(C(O)c3cc(C)cc(C)c3)[nH]2)c1 (stereo unspecified),-2%
7,Cc1nc2ccc(NC(=S)N3CCC(C)CC3)cc2nc1C,5.9%
8,Cc1ccc(NC(=O)CN(C)C(=O)COC(=O)C(C)(C)Oc2ccc(Cl)cc2)cc1,2.5%
9,Cc1ccc(C(=O)c2coc3ccc(O)c(CN(C)C)c23)cc1,-0.7%
10,CN(CCc1ccccn1)C(=O)c1ccc(OC2CCN(Cc3ccccn3)CC2)cc1,3.08%
11,COc1ccc(NC(=O)CSc2ncnc3[nH]ncc23)cc1,1.84%
12,CCc1cccc2c(=O)c(C(=O)NCCCOC)c[nH]c12,1.41%
13,COc1ccc(CCNC(=O)Nc2ccc3c(c2)c(=O)n(C)n3C)cc1OC,156% (active)
14,Cc1oc(-c2ccccc2F)nc1CS(=O)CC(=O)NCCN1CCCCC1C (stereo unspecified),-1.66%
15,COc1ccccc1CNC(=O)C1CCN(C(=O)[C@@H]2Cc3ccccc3CN2)CC1,-1.63%
16,COc1cc(OC)cc(C(=O)Nc2ccc(-c3nc4ccccc4o3)c(O)c2)c1,38% (active)
17,CCCCC[C@@H]1C=C(C(=O)OCC)[C@H](c2ccccc2)N1S(=O)(=O)c1ccc(C)cc1,-1.47%
18,CCOCCc1c(O)nc(SCC(=O)NCc2ccco2)[nH]c1=O,2.42%
19,CCNC(=S)N(CCN(CC)CC)Cc1cc2cc3c(cc2[nH]c1=O)OCCO3,22%
20,Cc1cc(C(=O)COc2ccc(Br)cc2F)c(C)n1C1CC1,0.29%
21,C=CCc1c(C)nc2cc(-c3ccccc3)[nH]n2c1=O,33.2% (active)
22,CCc1n[nH]c(=S)n1/N=C/c1c[nH]c2ccc(Br)cc12,4.89%
23,O=C1OCCN1C(=O)[C@H]1[C@H](c2ccc(F)cc2)C(c2ccccc2)=NN1c1ccc(Br)cc1,42.2% (active)

row,SMILES,inhibition
1,CCOc1ccc(-n2c(SCC(N)=O)nnc2-c2ccco2)cc1,0.41%
2,CCCc1cc(=O)[nH]c(SCC(=O)Nc2ccc(S(=O)(=O)N3CCCC3)cc2)n1,1.25%
3,O=C(CSc1ncnc2c1oc1ccccc12)NC1CCCC1,-1.09%
4,CCN1C(=O)N[C@@H](c2ccccc2)[C@H](C(C)=O)[C@H]1C,1.5%
5,Cc1ccc(-c2cnc(C(O)c3cccc(C)c3C)[nH]2)cc1 (stereo unspecified),-6.24%
6,N#Cc1ccc(OCc2nnc(-c3ccc([N+](=O)[O-])cc3)o2)cc1,0.59%
7,CCCCC(CC)CNC(=O)CCCCn1c(=O)[nH]c2ccsc2c1=O (stereo unspecified),-2.17%
8,Cc1cc(C(=O)OC(C)C(=O)Nc2cccc(S(=O)(=O)N3CCOCC3)c2)c(C)o1 (stereo unspecified),-3.62%
9,COc1ccc(OC)c2[nH]c(=O)c(CCNC(=O)C(=O)c3c[nH]c4ccccc34)cc12,-5.42%
10,CSc1cccc(NC(=O)C2CCCN2S(=O)(=O)c2ccc3c(c2)CCC(=O)N3)c1 (stereo unspecified),1.45%
11,CN(CCc1ccccn1)C(=O)CCC1CCCN(Cc2ccccc2OC(F)F)C1 (stereo unspecified),5.01%
12,Cc1ccc2[nH]c3c(=O)n(Cc4ccccn4)cnc3c2c1,29.9% (active)
13,O=C(Cc1ccccc1)N1N=C(c2ccncc2)CC1(O)C(F)(F)F (stereo unspecified),-4.28%
14,CC1=C(C(=O)OC2CCCCC2)C(c2cccnc2)n2ncnc2N1 (stereo unspecified),1.05%
15,O=C(COc1ccc2ccc(=O)oc2c1)NCC(O)c1ccccc1 (stereo unspecified),15.9%
16,CCn1c(=N)c(C(=O)NCCCOC)cc2c(=O)n3cccc(C)c3nc21,"661% [above what the read-out allows, likely interference] (active)"
17,COCCC(=O)Nc1ccc2c(c1)CN(C(=O)CCOC)CC2,2.39%
18,O=S(=O)(NCCSc1ccccn1)c1ccc(Cl)cc1,-1.18%
19,Cc1ccc(NN=C2C(=O)OC(C)(C)OC2=O)c(C)c1,-7.26%
20,O=C(O)c1[nH]c2ccccc2c1C(c1cccc(O)c1)c1c(C(=O)O)[nH]c2ccccc12,0.61%
21,CS(=O)(=O)N(CC(=O)N1CCCC1)Cc1ccccc1,1.15%
22,CCOC(=O)C1(Cc2ccc(Cl)cc2)CCN(C(=O)C2=NNC(=O)CC2)CC1,-6.86%
23,CCN(CC)S(=O)(=O)c1ccc(N2CC(C(=O)NCc3cccnc3)CC2=O)cc1 (stereo unspecified),1.11%

# — PubChem BioAssay AID588726 (The Scripps Research Institute Molecular Screening Center, 2011)
